Assay [1] deals with Wnt5a (protein binding on small-molecule microarray). Nature of the assay: Wnt5a binders on small-molecule microarray, primary screen, biophysical, 635/667 nm fluorescence (AID 1142).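 Further: fluorescence read at 667 nm with signal to noise per printed feature.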 The conditions noted are these: 635 nm fluorescence, higher = more signal.
Assay [2] is described as follows: cell viability in Huh7 cells, primary screen, cytotoxicity control for HCV replication inhibitor project, CellTiter-Glo luminescence, basal, 48 h (AID 1143).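 Further: Huh7 hepatoma cells carrying a hepatitis C replication reporter with no stimulus; test concentration not given here.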 The conditions noted are these: Huh7 HCV replicon, higher = more signal, called active from +8 up or from −8 down. Background: In ATP-based viability assays light output follows the ATP content of the culture.

Assay [3] can be described thus: P. aeruginosa biofilm formation inhibitors, primary screen, PAO1 strain, BacTiter-Glo luminescence, LB-PBS (AID 1144). As to conditions: 12 h, higher = more signal.
Assay [4] can be described thus: CREB reporter modulators without forskolin, primary screen, cell-based, PC12, CRE-LacZ reporter, unstimulated (AID 1145). As to conditions: no forskolin, luminescence, 4.5 h, higher = more signal, called active from +8 up or from −8 down.
Assay [5] is described as follows: CREB reporter modulators under forskolin, primary screen, cell-based, PC12, CRE-LacZ reporter, forskolin-stimulated (AID 1146).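 Further: PC12 cells with 6xCRE LacZ reporter stimulated by forskolin 10 µM; beta-galactosidase reporter signal reflecting CREB driven transcription.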 The conditions noted are these: luminescence, 4.5 h, higher = more signal, called active from +8 up or from −8 down.
The target in assay [6] is Streptavidin (Streptomyces avidinii) (UniProt P22629). Kind of assay: streptavidin binders on small-molecule microarray, primary screen, artefact control for SMM compound annotation, biophysical, 635/667 nm fluorescence (AID 1147).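 Further: signal reflects streptavidin binding to arrayed compounds as a control protein.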 As to conditions: streptavidin binding, higher = more signal.
Assay [7] can be described thus: small-molecule binders of probe aInhba, primary screen, biochemical, small-molecule microarray, 635/667 nm fluorescence (AID 1148).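 Further: score merges 667nm spot fluorescence with signal-to-noise for antibody binding to printed compounds.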 As to conditions: higher = more signal.
Assay [8] addresses Torsin-1A (Homo sapiens) (UniProt O14656). Nature of the assay: torsin A binders from cell lysate, primary screen, small-molecule microarray, wild-type, 635/667 nm (AID 1149). The conditions noted are these: COS7 hTOR1A-WT lysate, 635 nm fluorescence, higher = more signal.
The target is the same in assay [9]. Kind of assay: small-molecule binders of mutant TOR1A in lysate, primary screen, cell lysate, small-molecule microarray, COS7 lysate, 635/667 nm fluorescence (AID 1150).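 Further: score pools 667 nm emission and signal to noise measuring lysate protein binding.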 As to conditions: COS7 hTOR1A mutant lysate, 635 nm fluorescence, higher = more signal.
Assay [10] relates to Sonic hedgehog protein (Shh). Nature of the assay: small-molecule binders of Shh protein, primary screen, biochemical, small-molecule microarray, 635/667 nm fluorescence (AID 1151).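 Further: Shh protein binding to compounds spotted on small-molecule microarray slides; score combines spot fluorescence intensity with signal-to-noise across triplicate slides.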 As to conditions: small-molecule microarray binding, 635 nm fluorescence; higher = more signal.
Assay [11] can be described thus: E. coli DRC41 culture turbidity changes, primary screen, E. coli filamentation inducer project, strain DRC41, OD650, 48 h (AID 1152).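 Further: E. coli MC1000 strain DRC41 lacking acrAB efflux pump and sulA.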 The conditions noted are these: E. coli DRC41 (acrAB sulA), higher = more signal, called active from +8 up or from −8 down.
Assay [12] in a line: small-molecule binders of probe aLefty1, primary screen, biochemical, small-molecule microarray, 635/667 nm fluorescence (AID 1153).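 Further: score merges spot fluorescence with signal-to-noise ratio from the scanned slide images.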 The conditions noted are these: higher = more signal.
Assay [13] is described as follows: PSAC antagonists in infected red cells, primary screen, cell-based, P. falciparum Indochina, OD700, 1 h (AID 1154). As to conditions: P. falciparum Indochina infected RBC osmotic lysis, higher = more signal, called active from +8 up or from −8 down.
A short description of assay [14]: PSAC antagonists in infected red cells, primary screen, cell-based, P. falciparum Indochina, OD700, 2 h (AID 1155).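 Further: lysis reports solute entry through the parasite surface anion channel PSAC; channel blockers reduce lysis of infected cells.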 The conditions noted are these: P. falciparum Indochina infected erythrocytes, osmotic lysis OD700; higher = more signal, called active from +8 up or from −8 down.
The nature of assay [15]: osmotic lysis modulators in infected erythrocytes, primary screen, PSAC antagonist project, cell-based, P. falciparum Indochina, OD700, 3 h (AID 1156). The conditions noted are these: higher = more signal, called active from +8 up or from −8 down.
The nature of assay [16]: PSAC antagonists in infected red cells, primary screen, cell-based, P. falciparum Indochina, OD700, 18 h (AID 1157). The conditions noted are these: P. falciparum Indochina infected erythrocytes, osmotic lysis OD700, 18 h; higher = more signal, called active from +8 up or from −8 down.
Assay [17] is described as follows: modulators of S6 phosphorylation in cells, primary screen, cell-based, A549, cytoblot, luminescence, serum-stimulated (AID 1158).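 Further: serum-stimulated A549 lung adenocarcinoma cells; signal is phosphorylated S6 detected by cytoblot immunostaining with HRP secondary.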 The conditions noted are these: A549 phospho-S6 cytoblot, 5 h, higher = more signal.
Assay [18] has as its target NADPH oxidase 2 (Homo sapiens) (UniProt P04839). Nature of the assay: NOX2-dependent H2O2 signal modulators, primary screen, NOX inhibitor project, cell-based, HEK293-NOX2, PMA-stimulated, Amplex Red fluorescence (AID 1159). Further: test concentration not given here. As to conditions: 45 min, higher = more signal, called active from +8 up or from −8 down.
Assay [19] deals with NADPH oxidase 4 (Homo sapiens) (UniProt Q9NPH5). Nature of the assay: NOX4-dependent H2O2 signal modulators, primary screen, NOX inhibitor project, cell-based, HEK293-NOX4, tetracycline-induced, Amplex Red fluorescence (AID 1160). The conditions noted are these: 45 min, higher = more signal, called active from +8 up or from −8 down.
Assay [20] has as its target NADPH oxidase 5 (Homo sapiens) (UniProt Q96PH1). Kind of assay: NOX5-dependent H2O2 signal modulators, primary screen, NOX inhibitor project, cell-based, HEK293-NOX5, Amplex Red fluorescence (AID 1161). The conditions noted are these: HEK293-NOX5, ionomycin, 45 min, higher = more signal.

Activity calls are given as the source filed them. Unless noted, how the calls were made is not given here.

Chain of Torsin-1A (Homo sapiens) (O14656 whole entry, looked up): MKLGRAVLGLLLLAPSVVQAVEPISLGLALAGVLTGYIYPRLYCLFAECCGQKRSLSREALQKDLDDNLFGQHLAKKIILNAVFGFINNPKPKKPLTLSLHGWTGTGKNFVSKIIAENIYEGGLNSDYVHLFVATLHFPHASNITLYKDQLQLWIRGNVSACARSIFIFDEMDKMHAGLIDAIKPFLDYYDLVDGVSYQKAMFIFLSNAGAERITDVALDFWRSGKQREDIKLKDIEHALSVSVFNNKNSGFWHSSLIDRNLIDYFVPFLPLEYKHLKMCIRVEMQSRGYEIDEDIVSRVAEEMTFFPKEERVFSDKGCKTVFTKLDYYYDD
Chain of NADPH oxidase 2 (Homo sapiens) (P04839 whole entry, looked up): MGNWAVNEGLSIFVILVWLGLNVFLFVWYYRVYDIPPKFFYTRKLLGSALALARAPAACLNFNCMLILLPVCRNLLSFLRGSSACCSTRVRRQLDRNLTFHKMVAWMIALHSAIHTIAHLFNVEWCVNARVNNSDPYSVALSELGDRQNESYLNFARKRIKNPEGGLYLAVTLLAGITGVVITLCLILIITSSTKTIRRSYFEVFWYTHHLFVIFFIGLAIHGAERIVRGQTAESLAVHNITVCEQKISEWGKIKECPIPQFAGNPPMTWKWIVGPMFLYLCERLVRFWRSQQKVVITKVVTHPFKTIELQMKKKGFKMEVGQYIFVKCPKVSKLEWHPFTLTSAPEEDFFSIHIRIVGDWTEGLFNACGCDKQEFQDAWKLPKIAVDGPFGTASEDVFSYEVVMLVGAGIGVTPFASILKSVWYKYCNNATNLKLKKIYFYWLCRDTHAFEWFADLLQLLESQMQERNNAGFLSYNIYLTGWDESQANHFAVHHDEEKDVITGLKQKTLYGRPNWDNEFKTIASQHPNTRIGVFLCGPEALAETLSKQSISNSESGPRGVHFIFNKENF
Chain of NADPH oxidase 4 (Homo sapiens) (Q9NPH5 whole entry, looked up): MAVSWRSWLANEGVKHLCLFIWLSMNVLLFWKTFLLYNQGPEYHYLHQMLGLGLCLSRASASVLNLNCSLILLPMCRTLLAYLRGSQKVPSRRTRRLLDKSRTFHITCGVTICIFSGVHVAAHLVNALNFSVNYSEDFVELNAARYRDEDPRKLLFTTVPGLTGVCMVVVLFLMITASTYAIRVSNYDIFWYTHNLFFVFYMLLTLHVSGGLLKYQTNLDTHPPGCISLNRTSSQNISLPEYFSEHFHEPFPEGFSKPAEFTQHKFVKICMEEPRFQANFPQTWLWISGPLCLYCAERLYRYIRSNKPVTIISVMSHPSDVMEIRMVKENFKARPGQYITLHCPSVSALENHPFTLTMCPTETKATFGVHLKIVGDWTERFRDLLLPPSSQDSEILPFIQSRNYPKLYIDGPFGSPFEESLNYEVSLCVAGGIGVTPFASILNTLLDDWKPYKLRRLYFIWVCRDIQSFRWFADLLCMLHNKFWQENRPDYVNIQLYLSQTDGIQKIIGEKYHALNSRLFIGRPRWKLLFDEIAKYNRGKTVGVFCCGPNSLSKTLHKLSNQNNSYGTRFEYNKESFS
Chain of Streptavidin (Streptomyces avidinii) (P22629 whole entry, looked up): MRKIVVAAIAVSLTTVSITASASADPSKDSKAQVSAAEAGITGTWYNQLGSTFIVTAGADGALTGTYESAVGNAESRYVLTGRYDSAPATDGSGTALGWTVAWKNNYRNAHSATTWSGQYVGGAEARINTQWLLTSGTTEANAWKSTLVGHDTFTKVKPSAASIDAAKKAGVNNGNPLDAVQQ
Chain of NADPH oxidase 5 (Homo sapiens) (Q96PH1 whole entry, looked up): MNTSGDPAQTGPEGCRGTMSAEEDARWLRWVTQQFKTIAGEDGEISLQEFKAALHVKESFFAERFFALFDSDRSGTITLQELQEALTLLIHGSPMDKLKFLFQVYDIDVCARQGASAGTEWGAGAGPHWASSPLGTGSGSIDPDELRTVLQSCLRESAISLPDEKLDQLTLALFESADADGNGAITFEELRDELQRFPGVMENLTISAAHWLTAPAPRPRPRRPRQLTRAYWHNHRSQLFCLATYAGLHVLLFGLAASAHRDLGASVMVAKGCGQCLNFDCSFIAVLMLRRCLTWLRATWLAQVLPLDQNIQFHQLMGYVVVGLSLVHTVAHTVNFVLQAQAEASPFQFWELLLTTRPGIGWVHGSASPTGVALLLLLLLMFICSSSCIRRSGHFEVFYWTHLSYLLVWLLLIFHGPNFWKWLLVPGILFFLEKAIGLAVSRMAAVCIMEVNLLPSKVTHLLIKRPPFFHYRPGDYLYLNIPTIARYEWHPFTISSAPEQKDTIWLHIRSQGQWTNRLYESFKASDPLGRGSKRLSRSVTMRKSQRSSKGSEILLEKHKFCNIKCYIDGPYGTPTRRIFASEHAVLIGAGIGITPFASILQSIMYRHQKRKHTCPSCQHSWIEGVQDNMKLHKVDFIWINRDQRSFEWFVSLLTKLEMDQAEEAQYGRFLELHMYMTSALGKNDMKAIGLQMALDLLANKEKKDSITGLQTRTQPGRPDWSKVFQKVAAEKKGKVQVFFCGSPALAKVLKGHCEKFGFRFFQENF

Consider `O=C(NCCN1CCOCC1)[C@@H]1c2ccccc2C(=O)N(Cc2ccccc2Cl)[C@H]1c1ccc(CO)cc1`, for which the composite z-score in assay [1] was -0.38; in assay [6], -0.831; in assay [7], -0.32; in the assay with Torsin-1A (Homo sapiens) [8], -0.826; with Torsin-1A (Homo sapiens) [9], 1.23; in assay [10] it was -1.07. In assay [12], this compound displayed a composite z-score of 0.121. Also, the z-score in assay [2] is -0.276 (inactive); in assay [3], 0.11 (inactive); in assay [4], -0.295 (inactive); in [5], -0.6 (inactive); in assay [11] it was 0.446 (inactive); in assay [13], 4.63 (inactive). Further, the z-score in assay [14] was 0.466 (inactive); in assay [15], 0.297 (inactive); in assay [16] it was 0.306 (inactive); in assay [17], -0.467; in [18], -0.112 (inactive); in assay [19], 0.34 (inactive). The compound also yielded a z-score in assay [20] of -0.371.

For the compound `C=CCNC(=O)[C@@H]1[C@H]2C(=O)O[C@H](c3ccccc3)[C@H](c3ccccc3)N2[C@H](c2ccc(OCCO)cc2)[C@@]12C(=O)N(C(=O)OCCOC)c1ccc(C#Cc3ccc(OC)cc3)cc12`, the composite z-score in assay [1] was 0.0609; in [6], 0.613; in assay [7] it was 0.0497; with Torsin-1A (Homo sapiens) [8], 0.105; with Torsin-1A (Homo sapiens) [9], -0.0165; in [10] it was 1.88. In assay [12], this compound came in with a composite z-score of 0.302. Moreover, the z-score in [2] was -2.81 (inactive); in [3], 0.543 (inactive); in assay [4], 0.476 (inactive); in assay [5], -0.222 (inactive); in assay [11], -0.0604 (inactive); in [13], 3.58 (inactive). The z-score in assay [14] is 1.28 (inactive); in assay [15], 0.0207 (inactive); in assay [16] it was 0.776 (inactive); in [17], -0.492; in assay [18], 1.78 (inactive); in assay [19] it was 0.437 (inactive). For the same compound, in [20], the z-score is 0.986.

`CCCCC(O)C1C=CC2C(=O)N(C)C(=O)C2N1N(c1ccccc1)c1ccccc1` (stereo not given): the composite z-score worked out at 0.29 in [1]; 0.971 in assay [6]; 0.0075 in assay [7]; 0.14 in the assay with Torsin-1A (Homo sapiens) [8]; 0.464 with Torsin-1A (Homo sapiens) [9]; 0.471 in assay [10]. Moreover, the composite z-score in assay [12] stood at 0.475. Moreover, the z-score is -0.975 (inactive) in assay [2]; 0.092 (inactive) in assay [3]; 1.59 (inactive) in [4]; 0.281 (inactive) in [5]; -2.15 (inactive) in [11]; 3.81 (inactive) in assay [13]. For the same compound, the z-score is 1 (inactive) in assay [14]; 1.3 (inactive) in assay [15]; 0.951 (inactive) in assay [16]; -1.05 in assay [17]; -0.334 (inactive) in assay [18]; -1.98 (inactive) in assay [19]. In assay [20], this compound came in with a z-score of -0.376.

In the case of `CC(C)N1C(=O)C[C@@](C(=O)O)(c2ccc([N+](=O)[O-])cc2)[C@H]1c1ccc(CO)cc1`, the composite z-score in [1] was -0.0691; in [6], -0.923; in assay [7], -0.0288; in the assay with Torsin-1A (Homo sapiens) [8] it was -0.254; with Torsin-1A (Homo sapiens) [9], -0.0237; in assay [10] it was -0.878. Moreover, the composite z-score in [12] was determined as 0.188. In addition, the z-score in assay [2] was 0.034 (inactive); in assay [3] it was 1.17 (inactive); in [4] it was 0.441 (inactive); in assay [5], -0.303 (inactive); in assay [11] it was 1.47 (inactive); in [13], 3.45 (inactive). Besides, the z-score is 0.654 (inactive) in [14]; 0.415 (inactive) in [15]; 0.159 (inactive) in [16]; 0.126 in [17]; -2.39 (inactive) in assay [18]; 0.251 (inactive) in [19]. The compound further showed a z-score in [20] of 1.02.

Turning to `C=C(COC)C(=O)CC[C@@H](OC(C)=O)c1cccc(OCCO)c1`, the composite z-score was -0.124 in [1]; -1.07 in assay [6]; -0.128 in [7]; 0.672 with Torsin-1A (Homo sapiens) [8]; -0.708 with Torsin-1A (Homo sapiens) [9]; 0.358 in [10]. For the same compound, the composite z-score in assay [12] was -0.152. The z-score in [2] is -0.3 (inactive); in assay [3], 0.423 (inactive); in assay [4], 3.3 (inactive); in assay [5], 2.95 (inactive); in assay [11], 0.0328 (inactive); in assay [13], 4.13 (inactive). Also, the z-score was 1.11 (inactive) in [14]; 0.864 (inactive) in assay [15]; 0.529 (inactive) in [16]; -0.487 in [17]; 0.212 (inactive) in assay [18]; -1.01 (inactive) in assay [19]. Moreover, the z-score in assay [20] was -1.06.

On to `CN(C)C(=O)[C@@]1(Cc2ccccc2)N=C(c2ccc(OCCCO)cc2)O[C@H]1c1ccccc1`, for which the composite z-score in [1] amounted to 0.87; in assay [6], 1.29; in [7], 0.715; with Torsin-1A (Homo sapiens) [8] it was 0.435; with Torsin-1A (Homo sapiens) [9] it was 0.0678; in assay [10], 0.141. Further, the composite z-score in assay [12] was -0.0171. The z-score in [2] was -3.42 (inactive); in assay [3], -0.315 (inactive); in [4], 0.195 (inactive); in assay [5], -0.925 (inactive); in assay [11] it was 0.756 (inactive); in assay [13] it was 14.9 (active). The z-score in [14] is 2.63 (inactive); in assay [15], 1.4 (inactive); in [16], 1.33 (inactive); in assay [17], -0.39; in assay [18] it was -0.896 (inactive); in assay [19], 0.068 (inactive). The compound further returned a z-score in assay [20] of -1.7.

On to `C=C(COC)/C(=C/C[C@H](OC(=O)c1ccncc1)c1ccccc1OCCO)c1cc(C(=O)OC)ccc1OC`, for which the composite z-score was 0.163 in assay [1]; -0.275 in assay [6]; -0.0136 in assay [7]; 1.19 in the assay with Torsin-1A (Homo sapiens) [8]; 0.664 in the assay with Torsin-1A (Homo sapiens) [9]; 1.71 in [10]. The compound also had a composite z-score in assay [12] of 0.307. Moreover, the z-score in [2] was -2.17 (inactive); in [3], 0.492 (inactive); in [4], 11.9 (active); in [5] it was 2.47 (inactive); in assay [11] it was -0.604 (inactive); in assay [13] it was 14 (active). Besides, the z-score in assay [14] is 2.43 (inactive); in [15] it was 2.72 (inactive); in assay [16], 0.773 (inactive); in assay [17], 0.0976; in assay [18], -1.21 (inactive); in assay [19], 0.0788 (inactive). The compound also gave a z-score in [20] of -1.62.

With `CCCNC(=O)[C@@H]1c2ccccc2C(=O)N(Cc2ccc(OC(F)(F)F)cc2)[C@H]1c1ccc(CO)cc1`, the composite z-score in [1] is 0.474; in assay [6] it was -0.127; in assay [7], -0.0963; with Torsin-1A (Homo sapiens) [8], 0.0008; with Torsin-1A (Homo sapiens) [9] it was -0.424; in [10], 0.346. In assay [12], this compound displayed a composite z-score of -0.0099. Moreover, the z-score was -0.88 (inactive) in [2]; 0.256 (inactive) in assay [3]; -0.322 (inactive) in assay [4]; -0.283 (inactive) in [5]; 0.52 (inactive) in [11]; 1.23 (inactive) in assay [13]. Further, the z-score in assay [14] is -0.146 (inactive); in assay [15], 1.03 (inactive); in [16] it was -0.406 (inactive); in assay [17], 0.289; in [18], -0.62 (inactive); in assay [19] it was 0.184 (inactive). This compound returned a z-score in [20] of 1.75.

(Values after PubChem BioAssay.)
